Assays:
Test in all cases: PBM binding z-score (relative to random genomic background probes); higher = stronger binding; sequences stand for … in GC…GCGATTGACAGCGTAGAATGAAGG
[1] = system: FXR:RXRa (NR concentration 270 nM, RXRa partner concentration 90 nM)
Outline: (§1)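 Ligand-free nuclear receptor dimers were bound for 1 h to custom Agilent 4×180K protein-binding microarrays. Detection used antibodies against each partner (one per run). Binding z-scores rest on regression-normalized fluorescence, with random background probes as the reference.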

[2] = system: LXRa:RXRa (NR concentration 270 nM, RXRa partner concentration 90 nM)
Outline: as §1

[3] = system: LXRa homodimer (NR concentration 270 nM)
Outline: as §1

[4] = system: LXRb:RXRa (NR concentration 270 nM, RXRa partner concentration 90 nM)
Outline: as §1

[5] = system: LXRb homodimer (NR concentration 270 nM)
Outline: as §1

[6] = system: PPARa:RXRa (NR concentration 270 nM, RXRa partner concentration 90 nM)
Outline: as §1

[7] = system: PPARg:RXRa (NR concentration 180 nM, RXRa partner concentration 90 nM)
Outline: as §1

[8] = system: PPARg:RXRa 270nM:90nM, anti-RXR (NR concentration 270 nM, RXRa partner concentration 90 nM)
Outline: as §1

[9] = system: PPARg:RXRa 30nM:10nM, anti-RXR (NR concentration 30 nM, RXRa partner concentration 10 nM)
Outline: as §1

[10] = system: PPARg:RXRa 90nM:30nM, anti-RXR (NR concentration 90 nM, RXRa partner concentration 30 nM)
Outline: as §1

Sequence	PBM binding z-score [1]	PBM binding z-score [2]	PBM binding z-score [3]	PBM binding z-score [4]	PBM binding z-score [5]	PBM binding z-score [6]	PBM binding z-score [7]	PBM binding z-score [8]	PBM binding z-score [9]	PBM binding z-score [10]
GCATATAGGTAACACAAGGTGAAAGTCCGATTGT	0.896	3.64	-0.04	1.36	-0.351	2.19	2.09	2	0.512	1.26
GAAACAGGGTCAGCTAGAGGCCAGAGTATGGAAA	5.08	2.78	-0.301	2.7	-0.705	4.97	4.24	3.85	0.859	2.72
TCTAGTTGGTCAAGGGTCACACACTCGAAATGCG	4.17	3.76	1.25	4.01	0.821	5.27	9.83	8.51	9.9	9.97
CAGCCTAGGTCAGCGCCAGTATAGGAGGAACGTT	1.62	1.05	-0.445	0.71	-0.863	1.92	0.956	1.24	-0.327	0.61
ATACCAAGGTGATCGTAAGGTCGTTGATACTAAC	2.06	1.46	0.729	1.42	-0.157	1.71	0.613	0.737	0.111	0.398
ACTAACAGGCCAAGTTTGGGTCACTCAAACAAAG	0.517	0.251	-0.258	0.977	0.105	1.45	0.241	0.254	-0.0822	0.083
ATCTCTAGGTAACCAAGTTGAGTGAATGCCGAAC	0.189	0.0773	0.252	0.0776	0.391	0.54	0.337	0.316	-0.0449	0.238
TCTTGTAGATCAATGGAGGTTAAGAAAGTGCGCT	0.901	2.8	0.173	1.3	-0.0128	1.52	-0.31	1.5	2.83	2.18
CAAACTAGGTCAATGGTCAAAGTCGAGCCAACCA	3.39	2.76	0.566	2.15	0.29	5.6	9.78	8.03	7.9	8.7
TCTAGCAGGCGAGAGGGTCACTCAAGAGGTACGG	0.647	0.656	-0.616	1.05	-1.27	2.03	0.765	1.64	1.43	1.6
TCTTGTAGATCAACAGGAGGTTATGAAAGATCGA	0.335	1.2	0.215	0.914	-0.0997	1.2	0.228	1.25	2.43	1.78
ATATGTAGGTTAGCTGGGGTCATTCATACTAGGC	4.61	5.73	3.67	5.14	1.97	5.1	5.98	5.23	3.12	4.83
AGAATGAGGTTATACGTAGAACAGGGAAGAAAGT	2.01	1.58	-0.14	1.56	0.0441	3.07	2.2	1.83	1.07	1.68
GCTTGTATATCAAGGTTAAGAAAGACTAAGCTAA	0.268	1.1	-0.0678	0.659	-0.396	1.19	0.639	0.798	0.189	0.527
TAAACAGGGTCAAAGGCCAGAGTACGAATGTCGA	7.35	5.57	0.675	4.69	1.48	6.49	9.15	8.05	6.91	8.47
CCTACTGGGCCATTCAGAGGTCATTGCTCATATG	2.76	4.37	6.67	3.6	0.398	3.57	1.99	2.92	0.777	2.16
CGTCAAAGTTCAACTTAGGTAACGTAAAGCACGC	7.46	6.58	4.88	4.63	2.58	5.35	5.28	5.78	2.4	4.66
ATTACAGGGTCACTAGGCCAGAGTAGGTACGAAT	6.12	4.57	0.484	3.59	1.62	5.94	8.17	6.86	3.45	5.84
CCTTACGGGTCAAGGTTAAAGCACGGGTGGTACG	5.62	3.83	0.272	3.14	0.0143	5.08	5.05	5.34	2.38	4.5
CCTACCGGGCCACGAAAGGTCATTGATTCAGTGA	3.59	5.17	5.04	4.36	0.399	4.26	1.96	2.98	0.636	1.92
GCAGACAGGTGAAACGCAGGTAACTCAGGGTGGC	-0.388	0.00311	-0.515	-0.48	-1	0.864	0.383	-0.117	-0.52	-0.467
GGAACGTGGGCAAGTTGATAGCAGAGTTTGATGG	-0.957	-0.763	-0.666	-0.678	-0.982	-0.579	0.382	-0.458	-0.337	-0.422
TCTGCTTGGTCAGTTGGTCAGCTAACGAGCTGCC	-0.433	-0.4	-1.02	-0.763	-0.0318	-0.161	-1.11	0.771	1.04	0.933
CTACCAAGGTGAACAAGATCGTTGATTACTATTC	0.605	0.479	-0.171	0.709	-0.457	1.31	0.756	0.973	0.161	0.606

Sequence	PBM binding z-score [1]	PBM binding z-score [2]	PBM binding z-score [3]	PBM binding z-score [4]	PBM binding z-score [5]	PBM binding z-score [6]	PBM binding z-score [7]	PBM binding z-score [8]	PBM binding z-score [9]	PBM binding z-score [10]
TAGCCTAGGGCATGGGCCAGTATACCACGCGAAC	-0.362	-0.149	-0.378	-0.666	-1.19	-0.188	0.658	0.665	-0.115	0.0783
CCTAGTTGATCAAGGTCACACACGCTATAGGTAC	4.38	4.15	2.75	4.06	1.42	4.36	2.96	3.19	1.28	2.24
ATCTCTAGGTAACAAGTACAGTGAAAGAGAGGAC	0.404	0.297	0.245	-0.0374	0.894	0.308	1.33	1.36	0.696	1.02
AACTCTAGGTAAAGTTCAGTGAAAGATCGATAGA	0.741	1.51	1.46	1.06	0.134	2.44	3.7	4.77	2.77	4.53
ACTAGTTGGTCAGCTGACGTCACACACAATTCGG	0.0857	0.103	-0.224	0.522	0.287	0.229	0.969	-0.246	-0.0374	-0.0611
CCTACTAGGTCAATGGTCAGCTAAAGCAGCTCGC	3.38	2.41	0.529	1.87	0.47	4.62	8.83	7.23	6.92	7.71
CGAACTAGGTCATCCAGGATAGTGAATACATTGA	4.33	2.51	0.425	2.22	-0.0288	4.87	7.49	6.2	3.48	5.72
CCGTCTGGGGCAAAGGTTACCATACTCAGTACGA	1.5	1.57	-0.23	2.15	-0.982	4.92	10.4	8.97	9.6	10.6
AATACAGTGTCACTAGGCCAGAGTAGGTACGAAT	-0.0447	0.0759	-0.316	-0.0896	-0.131	1.44	1.82	1.52	0.462	0.705
TCTCGTAGATCAATAGAGGTTAAGAAAGTGCGCT	0.399	3.34	0.504	1.71	-0.598	1.62	-0.218	1.6	2.83	2.12
CCTCAGAGGACAGAAGGTCAGAGCTGTCCGCTTT	1.31	1.63	-0.13	1.24	-0.707	2.19	0.358	0.634	-0.132	0.513
TCTCGGAGGACACGAGGGTCAGAGCTTTCCAGAG	0.856	0.365	-0.438	0.47	-1.32	1.46	0.145	1.07	1.75	1.17
ACAAGCAGGCCAAGTTTGGGTCACTCAAACAAAG	0.226	0.181	-0.641	0.53	-0.924	1.51	0.101	0.443	-0.289	0.124
ACTAGTTGGTCAGCTGAGGACACACACAATTCGG	1.67	-0.161	-0.165	0.0976	0.0569	0.0805	0.997	-0.202	-0.228	-0.243
TCAAGTAGGTTAGGGGCATTCAGAATGGCGTCGA	0.99	0.718	0.21	1.28	0.587	2.19	2.64	3.58	3.71	3.65
ATCGCTAGGTAAAGATAGTTCAGTGAATGCAAAT	-0.496	3.12	-0.0972	0.21	-0.672	-0.0926	0.0549	-0.523	-0.376	-0.332
GCGACTGGGGCATCAGCAGATTACCATAACTTAA	-0.359	-0.612	-0.401	0.0496	-0.549	0.511	1.02	0.488	-0.24	0.0962
CGTCCAAGGTCAGAGAGGTCCGTGAATGCCGAGT	4.9	3.08	-0.0652	1.98	-0.373	3.88	1.83	2.4	-0.0552	1.08
TTACCAGGGTGAGCTGAGGTCGTTGATCCAACTC	1.3	1.44	-0.264	0.797	-1.42	1.87	0.186	1.08	-0.0751	0.766
GCTGCTAGGTCAACTGTTGGTCAGCTAAAGCTCG	3.97	2.97	0.182	2.03	0.134	3.61	2.63	3.07	0.511	2.23
CAAACTAGGTCAGAGGTCAAAGTCGAGCCAACCA	7.41	6.65	5.53	6.17	2.6	7.53	13.4	11.1	11.7	12.8
ACTTACGGGTCATCGAGGTTATAGCACGCGTATA	6.76	4.95	0.924	4.29	0.569	5.8	5.44	5.54	2.13	4.43
CCTGACGGGTCAAGGTTATAGCACGGGTGGTACG	4.36	2.88	0.0717	2.21	-0.369	4	2.54	2.92	0.472	1.61
ATCTCTAGGTAGAGATAGTTCAGTGAATGCAAAT	-0.234	-0.0128	0.0165	-0.111	0.0975	0.178	0.258	0.0156	0.0243	0.104

Source: the supplement of paper PMC6555819
